{
  "source": "PubChem BioAssay (NCATS)",
  "note": "Results filed as inconclusive are left out. Active and inactive are the calls of the source. Calls come from the whole dose curve; as a rule, active = well fitted curve in the direction sought with a large enough effect; inconclusive = small, poorly fitted or top-dose-only effect, or another doubt; inactive = no such curve, though single readings can be large; an effect the other way counts as inactive or inconclusive.",
  "data": [
    {"biological_target": "Rap guanine nucleotide exchange factor 3 (Homo sapiens) (UniProt O95398)", "sequence (O95398 whole entry, looked up)": "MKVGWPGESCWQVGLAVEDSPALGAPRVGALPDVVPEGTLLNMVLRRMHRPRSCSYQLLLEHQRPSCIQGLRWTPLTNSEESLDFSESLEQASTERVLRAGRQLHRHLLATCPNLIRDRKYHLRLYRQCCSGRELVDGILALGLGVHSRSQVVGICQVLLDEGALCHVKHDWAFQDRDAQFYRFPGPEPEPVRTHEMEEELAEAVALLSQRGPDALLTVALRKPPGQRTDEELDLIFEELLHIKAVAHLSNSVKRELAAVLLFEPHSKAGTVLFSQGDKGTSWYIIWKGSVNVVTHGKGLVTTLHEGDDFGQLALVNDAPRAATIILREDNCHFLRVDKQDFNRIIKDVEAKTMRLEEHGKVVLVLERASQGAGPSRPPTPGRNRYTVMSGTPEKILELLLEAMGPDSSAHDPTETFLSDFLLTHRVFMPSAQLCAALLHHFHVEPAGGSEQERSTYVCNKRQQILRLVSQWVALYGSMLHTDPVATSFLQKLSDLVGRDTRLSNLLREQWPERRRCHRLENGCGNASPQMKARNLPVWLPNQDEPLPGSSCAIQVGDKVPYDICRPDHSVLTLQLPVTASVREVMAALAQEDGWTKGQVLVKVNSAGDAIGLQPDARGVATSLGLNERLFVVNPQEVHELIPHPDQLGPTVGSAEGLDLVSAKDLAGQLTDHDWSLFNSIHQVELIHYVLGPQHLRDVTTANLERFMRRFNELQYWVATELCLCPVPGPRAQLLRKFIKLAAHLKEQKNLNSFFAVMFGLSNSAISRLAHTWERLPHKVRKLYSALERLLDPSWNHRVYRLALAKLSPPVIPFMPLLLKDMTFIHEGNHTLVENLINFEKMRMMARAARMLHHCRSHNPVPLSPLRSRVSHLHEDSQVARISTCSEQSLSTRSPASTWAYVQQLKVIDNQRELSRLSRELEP", "assay": "Confirmatory qHTS for agonist of cAMP-regulated guanine nucleotide exchange factor 3 (EPAC1) (AID 1645881);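 note: EPAC1 catalysed release of BODIPY-GDP from Rap1B seen as fluorescence loss; 100% = effect of cAMP agonist control; nearly all actives have a fitted effect of over 75% in size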", "conditions": "EPAC1 Rap1B BODIPY-GDP exchange fluorescence; series mostly up to 154 µM; activation: at the top concentration", "values": [
      {"smiles": "CCCN1C(=O)c2[nH]nc(-c3ccc(F)cc3)c2C1c1ccc(O)c(OCC)c1", "note": "(stereo unspecified)", "activation": "14.7% (inactive)"},
      {"smiles": "Cn1cc(/C=C/c2cc[n+](C)cc2)c2cc(F)ccc21", "activation": "-81.4% (inactive)"},
      {"smiles": "CC(C)(C)c1cc(NCCCn2ccnc2)n2ncc(-c3ccccc3)c2n1", "activation": "19.4% (inactive)"},
      {"smiles": "Cc1ccc2c(c1)OC(=O)CC2c1ccccc1", "note": "(stereo unspecified)", "activation": "28.9% (inactive)"},
      {"smiles": "CCOc1ccc(C2C3=C(CCCC3=O)Nc3ccc4ncccc4c32)cc1", "note": "(stereo unspecified)", "activation": "8.27% (inactive)"},
      {"smiles": "Cc1cccc(Oc2ccccc2NC(=O)C2=COCCO2)c1", "activation": "24.9% (inactive)"},
      {"smiles": "Cc1csc2nc(-c3cccc(NC(=O)c4cccc(F)c4)c3)cn12", "activation": "8.56% (inactive)"},
      {"smiles": "Cc1cccc(Cn2nnc3c(=O)[nH]c(C4CCCN(C(=O)c5ccc(C(C)(C)C)cc5)C4)nc32)c1", "note": "(stereo unspecified)", "activation": "-19.1% (inactive)"},
      {"smiles": "CN(Nc1cccc(Cl)c1)c1cccc(Cl)c1", "activation": "11.9% (inactive)"},
      {"smiles": "Cn1cccc1/C=C1\\SC(=S)N(NC(=O)c2cccc(Cl)c2)C1=O", "activation": "23% (inactive)"},
      {"smiles": "Clc1ccc(CSc2nnc(-c3ccccn3)n2Cc2ccco2)cc1Cl", "activation": "19.9% (inactive)"},
      {"smiles": "Cc1cc(N(CCO)Cc2ccccc2)n2nc(-c3ccc(C(C)(C)C)cc3)nc2n1", "activation": "-47% (inactive)"},
      {"smiles": "CN(CC(=O)Nc1ccc(Cl)c(C(F)(F)F)c1)C(=O)c1ccc2c(c1)OCCO2", "activation": "2.6% (inactive)"},
      {"smiles": "COc1ccc(OC)c(NC(=O)CSc2nccn2-c2cc(C)cc(C)c2)c1", "activation": "13.2% (inactive)"},
      {"smiles": "COc1ccc(CNc2ncnc3onc(-c4ccc(F)cc4)c23)cc1", "activation": "12.2% (inactive)"},
      {"smiles": "CN(C)c1ccc(/C=C2\\C(=N)N3N=C(CC(=O)N4CCCCC4)SC3=NC2=O)cc1", "activation": "13.5% (inactive)"},
      {"smiles": "C/C(=N\\N(Cc1ccccc1)c1ccccc1)c1cccnc1", "activation": "25% (inactive)"},
      {"smiles": "CC(C)C(NC(=O)C1CC(=O)N(Cc2ccccc2)C1)c1nc2ccccc2[nH]1", "note": "(stereo unspecified)", "activation": "25.1% (inactive)"},
      {"smiles": "O=C1OC(Cc2ccccc2)(c2ccccc2)c2ccccc21", "note": "(stereo unspecified)", "activation": "16.4% (inactive)"},
      {"smiles": "COc1ccc(OC)c(NC(=O)CSc2ncnc3sc(C)cc23)c1", "activation": "28.5% (inactive)"},
      {"smiles": "COc1ccc(NC(=O)c2cc(-c3cc(Cl)ccc3C)n[nH]2)cn1", "activation": "12.7% (inactive)"},
      {"smiles": "Cc1cccc2sc(N(Cc3cccnc3)C(=O)c3cccs3)nc12", "activation": "18.5% (inactive)"}
    ]},
    {"biological_target": "Rap guanine nucleotide exchange factor 4 (Homo sapiens) (UniProt Q8WZA2)", "sequence (Q8WZA2 whole entry, looked up)": "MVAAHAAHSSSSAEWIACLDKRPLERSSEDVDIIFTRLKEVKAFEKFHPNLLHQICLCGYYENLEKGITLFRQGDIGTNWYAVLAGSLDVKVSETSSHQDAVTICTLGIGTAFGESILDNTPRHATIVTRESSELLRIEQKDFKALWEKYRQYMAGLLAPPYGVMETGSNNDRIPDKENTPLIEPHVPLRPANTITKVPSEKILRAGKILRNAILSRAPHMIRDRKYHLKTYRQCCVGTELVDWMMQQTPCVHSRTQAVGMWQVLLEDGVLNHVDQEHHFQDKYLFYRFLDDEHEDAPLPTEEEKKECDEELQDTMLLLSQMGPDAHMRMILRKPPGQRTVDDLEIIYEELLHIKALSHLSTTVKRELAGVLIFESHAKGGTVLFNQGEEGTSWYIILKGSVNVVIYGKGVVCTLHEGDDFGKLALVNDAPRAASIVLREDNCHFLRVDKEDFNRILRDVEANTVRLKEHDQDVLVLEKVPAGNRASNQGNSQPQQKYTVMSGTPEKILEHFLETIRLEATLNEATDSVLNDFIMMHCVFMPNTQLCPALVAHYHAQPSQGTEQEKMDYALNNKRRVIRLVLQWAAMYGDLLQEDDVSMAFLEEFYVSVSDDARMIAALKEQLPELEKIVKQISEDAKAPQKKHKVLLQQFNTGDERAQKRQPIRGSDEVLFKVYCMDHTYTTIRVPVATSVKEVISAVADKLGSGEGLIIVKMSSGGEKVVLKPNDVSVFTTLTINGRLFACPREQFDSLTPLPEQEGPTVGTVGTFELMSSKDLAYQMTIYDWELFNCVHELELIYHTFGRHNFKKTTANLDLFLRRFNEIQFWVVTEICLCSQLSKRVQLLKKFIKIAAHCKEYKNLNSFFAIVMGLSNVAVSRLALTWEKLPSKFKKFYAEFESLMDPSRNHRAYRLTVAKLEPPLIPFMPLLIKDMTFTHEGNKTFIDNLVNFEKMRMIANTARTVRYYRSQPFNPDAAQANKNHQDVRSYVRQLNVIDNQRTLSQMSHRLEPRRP", "assay": "Confirmatory qHTS for antagonist of cAMP-regulated guanine nucleotide exchange factor 4 (EPAC2) (AID 1645885); note: nearly all actives have a fitted effect of over 25% in size; note: potency is the fitted concentration of half-maximal effect; for activity change, negative = inhibition: % is set by controls: 0 for no effect and ±100 for the full control effect", "conditions": "EPAC2 Rap1B-BODIPY-GDP exchange fluorescence, biochemical; series mostly up to 12.7 µM; activity change, negative = inhibition: at the top concentration", "values": [
      {"smiles": "CC1=Nc2ccccc2/C1=C/c1sc(=N)n(-c2nccs2)c1O", "activity change, negative = inhibition": "149% [at 114 µM] (inactive)"},
      {"smiles": "Cc1ccccc1OCC(=O)Nc1ccc(C(=O)OCc2cc(=O)n3c(C)csc3n2)cc1", "activity change, negative = inhibition": "-3.02% (inactive)"},
      {"smiles": "Cc1ccc(C2CC2/C(=N/O)c2ccc(F)cc2)cc1", "note": "(stereo unspecified)", "Potency": "37.9 µM (active)"},
      {"smiles": "O=C(O)c1ccc(NS(=O)(=O)c2ccc3c(c2)C2C=CCC2C(c2ccccc2F)N3)cc1", "note": "(stereo unspecified)", "Potency": "75.7 µM (active)"},
      {"smiles": "Oc1[nH]c2ccccc2c1N=Nc1ccccc1F", "activity change, negative = inhibition": "44% [at 114 µM] (inactive)"},
      {"smiles": "Cc1ccc(SCC(=O)Nc2ccccc2N2CCOCC2)cc1", "outcome": "inactive"},
      {"smiles": "Cc1nc(N)sc1-c1csc(Nc2ncccn2)n1", "activity change, negative = inhibition": "2.14% [at 114 µM] (inactive)"},
      {"smiles": "COc1ccc(/C=C2\\SC(=S)N(CCC(=O)N3CCCCC3CCO)C2=O)cc1", "note": "(stereo unspecified)", "activity change, negative = inhibition": "-6.32% [at 114 µM] (inactive)"},
      {"smiles": "Cc1nc(NC(=O)c2c(-c3ccccc3)c(-c3ccccc3)nn(C)c2=O)sc1C", "activity change, negative = inhibition": "2.55% (inactive)"},
      {"smiles": "O=S(=O)(c1cccc2ccccc12)N1CCCCC1", "Potency": "21.3 µM (active)"},
      {"smiles": "COc1ccc(NC(=O)COC(=O)CCCOc2ccc(Cl)cc2Cl)cc1Cl", "Potency": "6.01 µM (active)"},
      {"smiles": "Cc1nc2c(C(=O)NCc3ccccc3Cl)c[nH]n2c(=O)c1Cc1cccc(Cl)c1", "activity change, negative = inhibition": "15.5% (inactive)"},
      {"smiles": "Cc1ccc(CNC(=O)c2cccc3c2C(=O)c2ccc(N4CCCCC4)cc2S3(=O)=O)cc1", "activity change, negative = inhibition": "-4.6% (inactive)"},
      {"smiles": "COc1ccccc1/C=C(/C(=O)OCC(=O)Nc1ccc(N(C)C)cc1)c1ccccc1", "Potency": "5.36 µM (active)"},
      {"smiles": "CCCN1C(=O)c2[nH]nc(-c3ccc(F)cc3)c2C1c1ccc(O)c(OCC)c1", "note": "(stereo unspecified)", "activity change, negative = inhibition": "-2.16% (inactive)"},
      {"smiles": "Cn1cc(/C=C/c2cc[n+](C)cc2)c2cc(F)ccc21", "activity change, negative = inhibition": "338% [at 114 µM] (inactive)"},
      {"smiles": "CC(C)(C)c1cc(NCCCn2ccnc2)n2ncc(-c3ccccc3)c2n1", "activity change, negative = inhibition": "40.6% [at 114 µM] (inactive)"},
      {"smiles": "Cc1csc2nc(-c3cccc(NC(=O)c4cccc(F)c4)c3)cn12", "activity change, negative = inhibition": "-4.54% (inactive)"},
      {"smiles": "Cc1cccc(Cn2nnc3c(=O)[nH]c(C4CCCN(C(=O)c5ccc(C(C)(C)C)cc5)C4)nc32)c1", "note": "(stereo unspecified)", "outcome": "inactive [at 12.7 µM]"},
      {"smiles": "Cn1cccc1/C=C1\\SC(=S)N(NC(=O)c2cccc(Cl)c2)C1=O", "activity change, negative = inhibition": "-14.1% [at 114 µM] (inactive)"},
      {"smiles": "Cc1cc(N(CCO)Cc2ccccc2)n2nc(-c3ccc(C(C)(C)C)cc3)nc2n1", "activity change, negative = inhibition": "23.9% (inactive)"},
      {"smiles": "CN(CC(=O)Nc1ccc(Cl)c(C(F)(F)F)c1)C(=O)c1ccc2c(c1)OCCO2", "activity change, negative = inhibition": "-28.3% [at 114 µM] (inactive)"},
      {"smiles": "COc1ccc(OC)c(NC(=O)CSc2nccn2-c2cc(C)cc(C)c2)c1", "activity change, negative = inhibition": "23.2% (inactive)"},
      {"smiles": "COc1ccc(CNc2ncnc3onc(-c4ccc(F)cc4)c23)cc1", "activity change, negative = inhibition": "-7.78% (inactive)"},
      {"smiles": "CN(C)c1ccc(/C=C2\\C(=N)N3N=C(CC(=O)N4CCCCC4)SC3=NC2=O)cc1", "activity change, negative = inhibition": "0.154% [at 114 µM] (inactive)"},
      {"smiles": "CC(C)C(NC(=O)C1CC(=O)N(Cc2ccccc2)C1)c1nc2ccccc2[nH]1", "note": "(stereo unspecified)", "activity change, negative = inhibition": "-9.02% [at 114 µM] (inactive)"},
      {"smiles": "O=C1OC(Cc2ccccc2)(c2ccccc2)c2ccccc21", "note": "(stereo unspecified)", "activity change, negative = inhibition": "61.1% [at 114 µM] (inactive)"},
      {"smiles": "COc1ccc(OC)c(NC(=O)CSc2ncnc3sc(C)cc23)c1", "activity change, negative = inhibition": "20% [at 114 µM] (inactive)"},
      {"smiles": "Cc1cccc2sc(N(Cc3cccnc3)C(=O)c3cccs3)nc12", "activity change, negative = inhibition": "1.45% (inactive)"}
    ]}
  ]
}
